# Results as given in PubChem BioAssay (Tox21).
# Results filed as inconclusive are left out. A number with no mark means an inactive call. Active and inactive are the calls of the source. Calls follow the shape of the full dose curve.
# Test: qHTS assay to identify small molecule agonists of the AP-1 signaling pathway - cell viability counter screen (AID 1159525); also: nearly all actives have a fitted effect of over 55% in size
# Conditions: ME-180 (cervical carcinoma) AP-1-bla cells viability, ATP luminescence, 5 h; series mostly up to 76.8 µM; viability change, negative = cytotoxic: at the top concentration
# Description: National Center for Advancing Translational Sciences [NCATS]
# NIH Chemical Genomics Center [NCGC]
# U.S. Environmental Protection Agency [EPA]
# National Institutes of Environmental Health Sciences [NIEHS]
# National Toxicology Program [NTP]
# U.S. Food and Drug Administration [FDA]
# Activator protein-1 (AP-1), a transcription factor, plays an important role in tumor genesis by regulating genes involved in cell proliferation, differentiation, apoptosis, and angiogenesis. AP-1 activity is induced by a complex network of signaling pathways that involves extracellular signals, such as growth factors. The AP-1 protein complex formed from c-Fos and c-Jun binding to the AP-1 response element results in transcriptional activation of genes containing such elements within their promoter.
# Low molecular weight molecules have been discovered and developed to modulate various components of these signaling pathways, for example, MAP kinase inhibitors. However, many points of pathway modulation remain untested due to the lack of chemical probes making this signaling locus of general interest.
# Using a beta-lactamase reporter-gene under control of the AP-1 response element, a cell-based assay [CellSensor(TM) AP-1-bla ME-180 developed by Invitrogen Corp.] was used to measure EGF-induced signaling. The Tox21 10K library compounds were measured for their ability to positively modulate the action of EC50 EGF on reporter gene activity. Compounds were screened in a 15-pt titration series in 1536-well format. The cytotoxicity of the Tox21 compound library against this cell line was tested in parallel by measuring the intra cellular ATP content in the same wells.
# Tox21 Assay Protocol Summary:
# 2500 cells/5uL in Opti-MEM medium containing 0.5% dialyzed FBS, 0.1 mM NEAA, 1 mM sodium pyruvate and 10 mM HEPES was dispensed into 1536-well black wall/clear bottom plates using a Multidrop dispenser and cells were cultured at 37 degrees Celsius overnight. Next day 23 nL of compounds dissolved in DMSO, positive controls or DMSO were delivered to each well using a pin tool. The plates were incubated at 37 degrees Celsius for 5 hours. 1 uL of LiveBLAzerTM B/G FRET substrate (Solution A+B+C+D) was added to each well using a Flying Reagent Dispenser. After incubated at room temperature for 2.5 hours the plates were measured on an EnVision plate reader at Excitation 405nm, Emission1=460nm and Emission 2=530nm. The %Activity was determined from the ratio of 460nm/530nm.
# After the plates were read for Beta-Lactamase assay on Envision; 3 ul Cell Titer Glo (Promega) was added to measure the cytotoxicity and the plates were then incubated at RT in dark for 30 min. The luminescence was read on ViewLux (Perkin Elmer, Shelton, CT) using 6 sec exposure. ViewLux data was expressed as relative luminescence units.
# For primary data analysis, raw plate reads for each titration point were first normalized relative to […] EGF control (100%) and DMSO only wells (basal, 0%).
# For primary data analysis for viability assay, raw plate reads for each titration point were first normalized Tetra n-octyl ammonium bromide control (-100%) and DMSO (control, 100%).
# Potency is read from the fitted curve at half-maximal effect.
Compound,Potency,"viability change, negative = cytotoxic"
CC1=C(/C=C/C(C)=C/C=C/C(C)=C/C=O)C(C)(C)CCC1,34.5 µM (active),
O=C(Nc1ccc(Oc2ccc(Cl)cc2)c(Cl)c1)c1cc(I)cc(I)c1O,,-24.8% [at 35.3 µM]
O=C(Oc1cccc2cccnc12)c1ccccc1,,-11.3% [at 35.3 µM]
S=c1[nH]c2ccccc2s1,,-12.7%
CCCCCCCCCCCCCCCS(=O)(=O)Oc1ccccc1,,-3.11% [at 35.3 µM]
C[n+]1ccn(Cc2ccccc2)c1,,-6.86%
Nc1ccccc1O,15.3 µM (active),
CCCCC(CC)COC(=O)c1ccccc1C(=O)O (stereo not given),,-9.47%
CCCC/C=C/CCCCO,,1.9%
O=[N+]([O-])c1cc(Cl)c(Cl)c(Cl)c1Cl,,1.3%
CCN(C(=O)c1cc(C)cc(OC[C@H](C)Nc2ccncc2)c1)C(C)C,,-3.2% [at 35.3 µM]
CCOC(=O)/C=C(C)/C=C/C=C(C)/C=C/c1c(C)cc(OC)c(C)c1C,,-5.52% [at 35.3 µM]
CNc1ccc(O)cc1,24.5 µM (active),
C=C(C)C(=O)OCC(O)COc1ccc(C(C)(C)c2ccc(OCC(O)COC(=O)C(=C)C)cc2)cc1 (stereo not given),,-4.23%
C/C(=C(/OCCOc1ccc(Cl)cc1)c1ccc(Cl)cc1Cl)n1ccnc1,,-14.7% [at 35.3 µM]
C=C(C)C(=O)OCC[N+](C)(C)C,,-10.3%
Oc1ccc(N=Nc2ccccc2)cc1,,-23.6%
CCCCCCCCCCC=O,,-4.56%
O=C(O)c1cc(O)c2c(c1)C(=O)c1cccc(O)c1C2=O,,2.44%
CCCCCCCCCCCCCCCCCC[N+](C)(C)C,49.1 µM (active),

Compound,Potency,"viability change, negative = cytotoxic"
CCN(Cc1cccnc1)C(=O)c1cccc(Cl)c1[C@]1(C)C(=O)N(Cc2ccc(OC)cc2OC)c2ccc(Cl)cc21,,2.15%
CC(=O)SC[C@@H](Cc1ccccc1)C(=O)NCC(=O)OCc1ccccc1,,1.02% [at 35.3 µM]
CC(NN)c1ccccc1 (stereo not given),,4.35% [at 15.8 µM]
CC1(C)CCC(C)(C)c2cc(C(=O)Nc3ccc(C(=O)O)cc3)ccc21,,-4.43%
CCCCc1oc2ccc(NS(C)(=O)=O)cc2c1C(=O)c1ccc(OCCCN(CCCC)CCCC)cc1,19 µM (active),
Nc1c(Cl)cc(Cl)cc1Cl,,2.09%
CCC(CN)=C(c1ccccc1)c1ccccc1,,-13.3% [at 35.3 µM]
C/C=C1/C(=O)C[C@H]2[C@@H]3CCC4=CC(=O)CC[C@]4(C)[C@H]3CC[C@]12C,,0.516%
CCCCN1C(=O)[C@@H]([C@H](O)C2CCCCC2)NC(=O)C12CCN(Cc1ccc(Oc3ccc(C(=O)O)cc3)cc1)CC2,,-4.81%
CCOc1nc2cccc(C(=O)OC(C)OC(=O)OC3CCCCC3)c2n1Cc1ccc(-c2ccccc2-c2nn[nH]n2)cc1 (stereo not given),27.5 µM (active),
O=C1c2c(O)ccc(Nc3ccc(CCO)cc3)c2C(=O)c2c([N+](=O)[O-])ccc(O)c21,,-6.05%
CCCC(=O)OC[C@@H](OC(=O)CCC)[C@@H](OC(=O)CCC)[C@H](Cn1c2nc(=O)[nH]c(=O)c-2nc2cc(C)c(C)cc21)OC(=O)CCC,,2.74% [at 35.3 µM]
Cc1oc(-c2ccccc2)nc1CCC(=O)c1ccc(CC2SC(=O)NC2=O)cc1 (stereo not given),,0.356% [at 35.3 µM]
NC(=O)C1(N2CCCCC2)CCN(CCCN2c3ccccc3CCc3ccc(Cl)cc32)CC1,26.8 µM (active),
O=[N+]([O-])c1ccccc1Nc1ccccc1,,6.71%
CCc1cc(Cc2cc(CC)cc(C(C)(C)C)c2O)c(O)c(C(C)(C)C)c1,11 µM (active),
OCCN(CCO)c1nc(N2CCCCC2)c2nc(N(CCO)CCO)nc(N3CCCCC3)c2n1,,-10.1% [at 35.3 µM]
Fc1ccc([C@@H]2CCNC[C@H]2COc2ccc3c(c2)OCO3)cc1,,-0.575% [at 35.3 µM]
CC(C)OC(=O)c1cc2c(OCC(O)CNC(C)(C)C)cccc2[nH]1 (stereo not given),,2.75% [at 35.3 µM]
CCC1=C[C@@H]2CN(C1)Cc1c([nH]c3ccccc13)[C@@](C(=O)OC)(c1cc3c(cc1OC)N(C)[C@H]1[C@@](O)(C(=O)OC)[C@H](OC(C)=O)[C@]4(CC)C=CCN5CC[C@]31[C@@H]54)C2,,0.58% [at 35.3 µM]
